IL-1B inflam inh – qHTS for Inhibitors of Inflammasome Signaling: IL-1-beta AlphaLISA Primary Screen; activity change, % at 57.5 µM; THP-1 LPS/ATP IL-1B secretion, AlphaLISA, 16 h; stronger effect = lower value; hit rate 4.7% among 360,000; AID 743279, 2014; in the data active = activity change below about -50%; inconclusive = mostly about -30% to -49%
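Secreted IL-1B measured by AlphaLISA bead assay after 16 h compound exposure of THP-1 cells; compounds (final up to 57.5 uM) added 1 h before LPS (250 ng/mL) and ATP (1.25 mM) stimulation; lower signal means less secretion.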
TDP1 inh – qHTS Assay for Inhibitors of Tyrosyl-DNA Phosphodiesterase (TDP1). hit rate 0.28% among 350,000. recombinant TDP1, AlphaScreen DNA substrate cleavage. Potency, µM (highest dose often 130 µM), without a hit: at the top dose activity change, negative = inhibition, hits mostly inhibitors. Tyrosyl-DNA phosphodiesterase 1 (Homo sapiens), Q9NUW8; note: potency is the fitted concentration of half-maximal effect; nearly all actives have a fitted effect of over 40% in size
Target sequence (Q9NUW8 whole entry, looked up): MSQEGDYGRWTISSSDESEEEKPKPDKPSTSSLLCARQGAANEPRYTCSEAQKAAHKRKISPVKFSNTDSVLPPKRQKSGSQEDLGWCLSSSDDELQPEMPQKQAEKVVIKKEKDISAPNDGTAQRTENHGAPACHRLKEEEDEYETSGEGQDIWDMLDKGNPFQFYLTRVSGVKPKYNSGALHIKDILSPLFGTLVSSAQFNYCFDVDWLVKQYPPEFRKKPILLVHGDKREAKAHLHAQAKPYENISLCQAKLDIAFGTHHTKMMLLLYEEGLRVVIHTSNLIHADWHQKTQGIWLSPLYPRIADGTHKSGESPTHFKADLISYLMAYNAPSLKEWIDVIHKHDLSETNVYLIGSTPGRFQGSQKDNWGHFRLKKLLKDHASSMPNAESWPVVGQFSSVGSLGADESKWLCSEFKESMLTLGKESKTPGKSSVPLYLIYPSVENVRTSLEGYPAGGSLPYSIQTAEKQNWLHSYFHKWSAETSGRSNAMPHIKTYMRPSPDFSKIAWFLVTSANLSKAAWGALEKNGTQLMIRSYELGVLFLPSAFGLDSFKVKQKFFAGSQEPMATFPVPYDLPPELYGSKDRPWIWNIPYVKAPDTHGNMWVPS
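Recombinant E. coli-expressed Tdp1 (1 nM) preincubated with compound 15 min at RT, then 5'-biotin/3'-phosphotyrosine-FITC DNA substrate (15 nM) added for 5 min. AlphaScreen beads (10 ug/ml) added, 10 min RT; tyrosine-FITC cleavage read as signal loss.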
DT40 TDP1 no CPT – qHTS for Inhibitors of human tyrosyl-DNA phosphodiesterase 1 (TDP1): qHTS in cells in absence of CPT. DT40 Tdp1-/- hTDP1 cells, no CPT, ATP luminescence, 48 h. Potency, µM (top dose mostly 46.2 µM), for the others: top-dose activity change, negative = growth inhibition, hits mostly inhibitors. hit rate 15% among 420,000. AID 686978, 2013; note: potency is the fitted concentration of half-maximal effect; nearly all actives have a fitted effect of over 55% in size
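Compound effects on proliferation are scored in DT40 Tdp1-/-;hTDP1 cells in the absence of CPT. ATP levels (CellTiter-Glo luminescence) are recorded after a ≥48 hr, 37 °C incubation.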
ELG1 DNA repair – qHTS screen for small molecules that inhibit ELG1-dependent DNA repair in human embryonic kidney (HEK293T) cells expressing luciferase-tagged ELG1; HEK293T ELG1-luciferase reporter, luminescence, 16 h; DNA damage induced by 5-fluorouridine; hit rate 2.3% among 330,000; Potency, µM (series often up to 46.1 µM), without a hit: top-dose activity change, negative = inhibition, hits mostly inhibitors; note: potency is the fitted concentration of half-maximal effect; nearly all actives have a fitted effect of over 55% in size
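Quantitative HTS, concentration-response format. 2,000 cells/well co-treated with 5-fluorouridine and compound, 16 hr in 5% CO2 at 37 °C; ONE-Glo luminescence read after 30 min.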
Giardia killer – Small Molecules that selectively kill Giardia lamblia: qHTS | Giardia lamblia trophozoite viability | activity change, % at 7.66 µM, hits read low | hit rate 0.15% among 340,000 | AID 540267, 2011; in the data active = activity change below about -80%; inconclusive = between about -30% and that limit;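 note: parasites exposed to compound for two days anaerobically before the ATP read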
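ATP-content bioluminescence gauges trophozoite survival. Cells (100/well) receive compound and incubate anaerobically for 48 hrs at 37 deg C; detection reagent follows for 15-30 min at room temperature.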
DT40 TDP1 CPT – qHTS for Inhibitors of human tyrosyl-DNA phosphodiesterase 1 (TDP1): qHTS in cells in presence of CPT; AID 686979, 2013; chicken DT40 Tdp1-/-;hTDP1 cells + 20 nM CPT, ATP luminescence, 48 h; hit rate 12% among 420,000; Potency, µM (highest dose often 46.2 µM), for inactives: at the highest dose activity change, negative = growth inhibition, most hits filed as inhibitors; note: potency is the fitted concentration of half-maximal effect; nearly all actives have a fitted effect of over 55% in size
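Chicken DT40 Tdp1-/- cells stably complemented with human TDP1 were seeded at 400 cells/well in medium containing 20 nM camptothecin, exposed to pin-transferred compounds, and grown at 37 °C for at least 48 hr. Viability was read as ATP luminescence.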
Numbers without * were called inactive; ? = inconclusive; . = no result given; [ ] = another dose, or the depositor's remark. Sampled rows, rich in hits. Any-hit rate of the full collection: about 19%. Unless noted, calls come from the whole dose curve; as a rule, active = well fitted curve in the direction sought with a large enough effect; inconclusive = small, poorly fitted or top-dose-only effect, or another doubt; inactive = no such curve, though single readings can be large; an effect the other way counts as inactive or inconclusive. % is set by controls: 0 for no effect and ±100 for the full control effect.

SMILES	IL-1B inflam inh	TDP1 inh	DT40 TDP1 no CPT	ELG1 DNA repair	Giardia killer	DT40 TDP1 CPT
c1ccc(-c2nc3c4ccccc4ccn3c2Cc2ccsc2)cc1	14	.	16µM*	.	.	23µM*
Cc1cc2nnc(SCC(=O)NCc3ccco3)n2c2ccccc12	-24	.	4.6µM*	.	-19	4.6µM*
O=C1CC(N2C(=O)/C(=C/C=C/c3ccccc3)SC2=S)C(=O)N1c1ccccc1 (centres undefined)	?	11%	13µM*	-15%	-4	13µM*
O=c1c2ccsc2ncn1Cc1ccc(Cl)cc1	-2	6%	18µM*	-5%	-4	?
COc1cccc(N2CCN(C(=O)CN(c3ccc(C)cc3)S(=O)(=O)c3c(C)n[nH]c3C)CC2)c1	0	4%	?	?	5	-9%
Cc1ncc2c(c1CNC(=O)c1cncs1)CCN(C(=O)c1ccc(C(C)(C)C)cc1)C2	.	.	?	.	.	13%[9.04 µM]
O=C(Nc1cc(Cl)cc2c1[nH]c1cnccc12)c1cccnc1	.	0%	.	.	.	.
COCc1cccc(-c2csc(C(C)(O)c3cccc(OC)c3)n2)c1 (centres undefined)	4	.	?	.	.	13µM*
Cc1[nH]c2ccccc2c1/C=C/C(=O)c1ccccc1	-12	-8%	?	?	-12	?
CCCCCCc1nc2ccccc2c(=O)n1NC(=O)c1c(O)c2c(n(CC(C)C)c1=O)CCCC2	-13	1%	3.3µM*	9%	-7	4.6µM*
COc1ccc(Cl)cc1NC(=O)CN(C)C(=O)c1ccc(C)s1	23	-17%[0.505 µM]	-1%	-2%	-6	13%
O=C(O)c1ccc(Nc2ccc3nonc3c2[N+](=O)[O-])cc1	7	.	9%	10%	-26	5%
COc1ccc2c(c1)C(=O)[C@@H](OC(=O)NCCc1ccc(OC)c(OC)c1)[C@H](c1ccc(OC)c(Br)c1)O2	.	10%	.	.	.	.
CC(=O)Nc1cccc(-c2ccnc3c2CC(C(=O)NCc2cccnc2)O3)c1 (centres undefined)	22	.	?	.	.	-13%
CCCCNC(=S)N=Nc1c(O)[nH]c2ccccc12	-17	11%	10µM*	-6%	32	?
CN(C(=O)c1ccccc1OCc1ccc(Cl)cc1)c1ccccc1	-13	7%	?	-3%	-13	?
COc1ccc(CCC(=O)Nc2ccc(S(=O)(=O)N3CCOCC3)cc2)cc1OC	-8	.	?	.	.	-15%
C(=N\NC1=Nc2cccc3cccc1c23)/c1ccccc1	-1	8%	?	?	14	7%
CCc1ccc(C(=O)Nc2nc3ccccc3[nH]2)cc1	0	-5%	12µM*	?	-94*	18µM*
Cc1ccc(C(C)C)c(OCC(=O)Nc2ccc(O)c(-c3nc4cc(Cl)ccc4o3)c2)c1	.	1%[12.3 µM]	-7%	.	.	9%
COc1ccc(-c2cc(C(=O)NCc3ccco3)c3ccccc3n2)c(OC)c1	15	8.9µM*	?	-30%	-12	?
C=C1CCC2C(CC2(C)C)C(=O)CCC1O (centres undefined)	.	-8%[56.1 µM]	-12%	.	.	-16%
CCOc1ccc(C=C2SC(=O)N(CCN)C2=O)cc1	.	11%	.	.	.	.
CCOC(=O)CCC(=O)N(CCN(C(=O)CCC(=O)OCC)c1ccccc1)c1ccccc1	2	0%	3%	-8%	-13	1%
Cc1ncc(CN2CCCC(C(=O)Nc3ccc(-n4ccnc4C)cc3)C2)cn1 (centres undefined)	11	5%	13%	23%	5	-3%
SMILES	IL-1B inflam inh	TDP1 inh	DT40 TDP1 no CPT	ELG1 DNA repair	Giardia killer	DT40 TDP1 CPT
COC(=O)[C@@H](NCc1cccc(CN[C@H](C(=O)OC)C(C)C)c1)C(C)C	3	.	-23%	-7%	-15	-8%
CCCc1nc(SCc2cccnc2)c2c(=O)n(C)c(=O)n(C)c2n1	57	7%	16µM*	16µM*	-3	?
CC(=O)Nc1ccc(-c2nnc(SCc3ccccc3)n2C)cc1	.	.	-10%	.	.	-40%
COc1cc(CSc2nnnn2-c2ccc(C)cc2)cc(OC)c1OC	-77*	3%	5µM*	0%	-13	5.8µM*
COc1ccc(OC)c(CCNC(=O)c2cnn(-c3ccccc3)c2C2CCN(C(=O)OC(C)(C)C)CC2)c1	.	5%	23µM*	.	.	13µM*
CCn1c(CSc2nc3ccccc3s2)nc2ccccc21	-12	5%	16µM*	-11%	-10	?
CC[C@@]1(C(=O)OC)N[C@H](CN(C)C(=O)c2ccc(C)cc2)[C@@H]2C(=O)N(Cc3ccccc3)C(=O)[C@@H]21	-8	0%	-18%	-6%	-24	-26%
O=C(Cn1c(SCc2ccc(F)cc2)nc2cccnc21)Nc1ccccc1F	.	7%	26µM*	.	.	?
CN(C)[C@@H]1C(=O)C(C(=O)NCN2CCCC2)=C(O)[C@@]2(O)C(=O)C3=C(O)c4c(O)cccc4[C@@](C)(O)C3CC12 (some centres undefined)	.	0.71µM*	.	-2%	.	.
Cc1ccccc1S(=O)(=O)N1C[C@H]2CON(C)[C@H]2C[C@H]1c1cccc(-c2ccccc2)c1	-10	.	23µM*	.	9	?
O=C(N/N=C1\CC(c2ccccc2)Oc2ccccc21)c1ccc(O)cc1 (centres undefined)	-22	-3%	?	18µM*	-4	?
C/C=C1\NC(=O)[C@H](C)NC(=O)[C@@H](NC(=O)[C@H](Cc2ccc(O)cc2)NC(=O)[C@@H](NC(=O)/C(C)=C/C)C(C)C)[C@@H](C)OC(=O)[C@H](CC(C)C)NC(=O)[C@@H](CCC(=O)O)NC1=O	29	.	17%	.	.	3%
CCOC(=O)N1CCN(S(=O)(=O)c2ccc(Br)s2)CC1	15	5%	13µM*	0%	11	?
CC1(OC(=O)CCc2ccccc2)C(=O)C=C2C=C(c3ccc(C#N)cc3)N(Cc3ccccc3)C=C2C1=O (centres undefined)	4	8%[12.3 µM]	?	-9%	13	18µM*
CCc1noc(C)c1C(=O)OCC(=O)N1CCc2ccccc21	0	-2%	2.3µM*	?	-22	5%
Cc1ccc(N(Cc2ccccc2)C(=O)c2cc(S(=O)(=O)N3CCOCC3)ccc2C)cc1	8	.	13µM*	-14%	15	21µM*
C=CCNC(=S)NNC(=O)c1ccc(OCC)cc1	3	6%	21µM*	-1%	-3	?
